# Laboratory results published in the supplement of paper PMC8728848.
# About 410 targets per protein were measured; listed, in parts, are those with the strongest signals and a random draw of the rest.
# B1: LTL (Lotus tetragonolobus), P19664 (protein)
# chain: VSFNYTEFKDDGSLILQGDAKIWTDGRLAMPTDPLVNNPKTTRSAGRALYATPVPIWDSATGNVASFVTSFNFLFVIRELKYTPTDGLVFFLAPVGTEIPSGSTGGFLGIFDGSNGFNQFVAVEFDSYHNIWDPKSLRSSHVGIDVNSIMSLKAVNWNRVSGSLEKATIIYDSQTNILSVVMTSQNGQITTIYGTIDLKTVLPEKVSVGFSATTGNPEREKHDIYSWSFTSTLKEPEEQA
# B2: Alpha-agglutinin (Saccharomyces cerevisiae) (protein)
# chain: MFTFLKIILWLFSLALASAININDITFSNLEITPLTANKQPDQGWTATFDFSIADASSIREGDEFTLSMPHVYRIKLLNSSQTATISLADGTEAFKCYVSQQAAYLYENTTFTCTAQNDLSSYNTIDGSITFSLNFSDGGSSYEYELENAKFFKSGPMLVKLGNQMSDVVNFDPAAFTENVFHSGRSTGYGSFESYHLGMYCPNGYFLGGTEKIDYDSSNNNVDLDCSSVQVYSSNDFNDWWFPQSYNDTNADVTCFGSNLWITLDEKLYDGEMLWVNALQSLPANVNTIDHALEFQYTCLDTIANTTYATQFSTTREFIVYQGR
# Assays:
# Experiment in all cases: glycan array binding signal (z-score within array); higher = stronger binding
# Details in all cases: glycan notation: IUPAC condensed, linker removed
# [1] = target: Fuc(a1-2)Gal(b1-3)GalNAc(b1-3)Gal(b1-4)Glc
# In short: (§1)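 From the Consortium for Functional Glycomics database, 3228 arrays were curated, keeping only those whose protein sequence was available. Binding is given as a within-array Z-score averaged across arrays sharing a protein sequence and across linkers. Negative Z-scores can be read as non-binding.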
# [2] = target: Fuc(a1-2)Gal(b1-3)[Fuc(a1-4)]GlcNAc(b1-2)Man(a1-3)[Fuc(a1-2)Gal(b1-3)[Fuc(a1-4)]GlcNAc(b1-2)Man(a1-3)]Man(b1-4)GlcNAc(b1-4)GlcNAc
# In short: as §1
# [3] = target: Fuc(a1-2)Gal(b1-3)[Fuc(a1-4)]GlcNAc(b1-3)[Gal(b1-4)GlcNAc(b1-6)]Gal(b1-4)Glc
# In short: as §1
# Fuc(a1-2)Gal(b1-4)GlcNAc = target: Fuc(a1-2)Gal(b1-4)GlcNAc
# In short: as §1
# [4] = target: Fuc(a1-2)Gal(b1-4)GlcNAc6S
# In short: as §1
# [5] = target: Fuc(a1-2)Gal(b1-4)[Fuc(a1-3)]GlcNAc
# In short: as §1
# Fuc(a1-2)GlcNAc = target: Fuc(a1-2)GlcNAc
# In short: as §1
# [6] = target: Fuc(a1-2)[Gal(a1-3)]Gal(b1-3)GalNAc
# In short: as §1
# [7] = target: Fuc(a1-2)[Gal(a1-3)]Gal(b1-4)Glc
# In short: as §1
# [8] = target: Fuc(a1-2)[Gal(a1-3)]Gal(b1-4)GlcNAc(b1-6)GalNAc
# In short: as §1
# [9] = target: Fuc(a1-2)[GalNAc(a1-3)]Gal
# In short: as §1
# [10] = target: Fuc(a1-2)[GalNAc(a1-3)]Gal(b1-4)GlcNAc(b1-3)GalNAc
# In short: as §1
# [11] = target: Fuc(a1-3)[Gal(b1-4)]GlcNAc(b1-3)Gal(b1-4)[Fuc(a1-3)]GlcNAc(b1-3)Gal(b1-4)[Fuc(a1-3)]GlcNAc
# In short: as §1
# [12] = target: Fuc(a1-3)[Gal3S(b1-4)]Glc6S
# In short: as §1
# Gal(b1-3)GalNAc(b1-3)Gal = target: Gal(b1-3)GalNAc(b1-3)Gal
# In short: as §1
# [13] = target: Gal(b1-3)GalNAc(b1-3)Gal(a1-4)Gal(b1-4)Glc
# In short: as §1
# [14] = target: Gal(b1-3)[Fuc(a1-4)]GlcNAc(b1-3)Gal(b1-4)GlcNAc
# In short: as §1
# [15] = target: Gal(b1-3)[Neu5Ac(a2-6)]GalNAc
# In short: as §1
# Gal(b1-4)Gal = target: Gal(b1-4)Gal
# In short: as §1
# [16] = target: Gal(b1-4)GlcNAc(b1-3)Gal(b1-4)GlcNAc(b1-3)Gal(b1-4)GlcNAc(b1-2)Man(a1-3)[Gal(b1-4)GlcNAc(b1-3)Gal(b1-4)GlcNAc(b1-3)Gal(b1-4)GlcNAc(b1-2)Man(a1-6)]Man(b1-4)GlcNAc(b1-4)GlcNAc
# In short: as §1
# [17] = target: Gal(b1-4)GlcNAc(b1-3)Gal(b1-4)GlcNAc(b1-3)Gal(b1-4)GlcNAc(b1-3)Gal(b1-4)GlcNAc(b1-2)Man(a1-3)[Gal(b1-4)GlcNAc(b1-3)Gal(b1-4)GlcNAc(b1-3)Gal(b1-4)GlcNAc(b1-3)Gal(b1-4)GlcNAc(b1-2)Man(a1-6)]Man(b1-4)GlcNAc(b1-4)GlcNAc
# In short: as §1
# [18] = target: Gal(b1-4)GlcNAc(b1-3)Gal(b1-4)GlcNAc(b1-3)GalNAc
# In short: as §1
# [19] = target: Gal(b1-4)GlcNAc(b1-3)Gal(b1-4)GlcNAc(b1-3)[Gal(b1-4)GlcNAc(b1-3)Gal(b1-4)GlcNAc(b1-6)]GalNAc
# In short: as §1
# Gal3S(b1-3)GalNAc = target: Gal3S(b1-3)GalNAc
# In short: as §1
# [20] = target: Gal3S(b1-4)[Fuc(a1-3)]GlcNAc6S
# In short: as §1
# Gal3S6S(b1-4)GlcNAc = target: Gal3S6S(b1-4)GlcNAc
# In short: as §1
# Gal6S(b1-4)Glc = target: Gal6S(b1-4)Glc
# In short: as §1
# Gal6S(b1-4)GlcNAc = target: Gal6S(b1-4)GlcNAc
# In short: as §1
# [21] = target: GalNAc(b1-4)GlcNAc(b1-2)Man(a1-3)[GalNAc(b1-4)GlcNAc(b1-2)Man(a1-6)]Man(b1-4)GlcNAc(b1-4)GlcNAc
# In short: as §1
# [22] = target: GlcNAc(b1-2)Man(a1-3)[GlcNAc(b1-2)Man(a1-6)]Man(b1-4)GlcNAc(b1-4)GlcNAc
# In short: as §1
# [23] = target: Fuc(a1-2)[Gal(a1-3)]Gal(b1-4)[Fuc(a1-3)]GlcNAc
# In short: as §1
# [24] = target: Fuc(a1-2)[GalNAc(a1-3)]Gal(b1-4)Glc
# In short: as §1
# Fuc(a1-4)GlcNAc = target: Fuc(a1-4)GlcNAc
# In short: as §1
# Gal(a1-3)Gal(b1-4)GlcNAc = target: Gal(a1-3)Gal(b1-4)GlcNAc
# In short: as §1
# [25] = target: Gal(b1-3)GalNAc(b1-3)Gal(b1-4)Glc
# In short: as §1
# [26] = target: Gal(b1-4)GalNAc(a1-3)[Fuc(a1-2)]Gal(b1-4)GlcNAc
# In short: as §1
# [27] = target: Gal(b1-4)GlcNAc(b1-3)Gal(b1-4)Glc
# In short: as §1
# Gal6S(b1-4)Glc6S = target: Gal6S(b1-4)Glc6S
# In short: as §1
# GalNAc(a1-3)Gal = target: GalNAc(a1-3)Gal
# In short: as §1
# [28] = target: GlcNAc(b1-3)[GlcNAc(b1-4)][GlcNAc(b1-6)]GlcNAc
# In short: as §1
# [29] = target: GlcNAc(b1-4)[GlcNAc(b1-6)]GalNAc
# In short: as §1
# [30] = target: Man(a1-2)Man(a1-3)[Man(a1-3)[Man(a1-6)]Man(a1-6)]Man(b1-4)GlcNAc(b1-4)GlcNAc
# In short: as §1
# [31] = target: Neu5Ac(a2-3)Gal(b1-4)[Fuc(a1-3)]GlcNAc
# In short: as §1
binder,measurement,setting,value
B1,glycan array binding signal (z-score),[1],0.013
same,glycan array binding signal (z-score),[2],0.157
same,glycan array binding signal (z-score),[3],-0.265
same,glycan array binding signal (z-score),Fuc(a1-2)Gal(b1-4)GlcNAc,0.463
same,glycan array binding signal (z-score),[4],-0.057
same,glycan array binding signal (z-score),[5],4.58
same,glycan array binding signal (z-score),Fuc(a1-2)GlcNAc,2.03
same,glycan array binding signal (z-score),[6],0.102
same,glycan array binding signal (z-score),[7],-0.211
same,glycan array binding signal (z-score),[8],-0.201
same,glycan array binding signal (z-score),[9],-0.25
same,glycan array binding signal (z-score),[10],-0.219
same,glycan array binding signal (z-score),[11],8.86
same,glycan array binding signal (z-score),[12],0.757
same,glycan array binding signal (z-score),Gal(b1-3)GalNAc(b1-3)Gal,-0.295
same,glycan array binding signal (z-score),[13],0.007
same,glycan array binding signal (z-score),[14],-0.389
same,glycan array binding signal (z-score),[15],-0.277
same,glycan array binding signal (z-score),Gal(b1-4)Gal,-0.131
same,glycan array binding signal (z-score),[16],3.1
same,glycan array binding signal (z-score),[17],0.014
same,glycan array binding signal (z-score),[18],2.04
same,glycan array binding signal (z-score),[19],2.93
same,glycan array binding signal (z-score),Gal3S(b1-3)GalNAc,-0.003
same,glycan array binding signal (z-score),[20],-0.287
same,glycan array binding signal (z-score),Gal3S6S(b1-4)GlcNAc,0.068
same,glycan array binding signal (z-score),Gal6S(b1-4)Glc,-0.131
same,glycan array binding signal (z-score),Gal6S(b1-4)GlcNAc,-0.022
same,glycan array binding signal (z-score),[21],1.48
same,glycan array binding signal (z-score),[22],-0.3
B2,glycan array binding signal (z-score),[1],6.41
same,glycan array binding signal (z-score),[23],-0.112
same,glycan array binding signal (z-score),[24],0.558
same,glycan array binding signal (z-score),Fuc(a1-4)GlcNAc,-0.216
same,glycan array binding signal (z-score),Gal(a1-3)Gal(b1-4)GlcNAc,-0.248
same,glycan array binding signal (z-score),[25],8.68
same,glycan array binding signal (z-score),[26],0.014
same,glycan array binding signal (z-score),[27],3.24
same,glycan array binding signal (z-score),Gal6S(b1-4)Glc6S,0.122
same,glycan array binding signal (z-score),GalNAc(a1-3)Gal,-0.162
same,glycan array binding signal (z-score),[28],0.203
same,glycan array binding signal (z-score),[29],5.52
same,glycan array binding signal (z-score),[30],-0.251
same,glycan array binding signal (z-score),[31],-0.258
